In PubChem BioAssay one finds composite z-score and z-score data, which are given here for 4 molecules.

Activity calls are given as the source filed them. Unless noted, no rule for the calls is given here.

Assay [1] in a line: compounds binding Alexa647 anti-His antibody – biochemical, small-molecule microarray, 635 nm fluorescence, artefact control for SMM control protein annotation, primary screen (AID 1128).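 Also: score merges feature fluorescence with signal-to-noise for each printed compound spot.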 The following applies: higher = more signal.
Assay [2] has as its system Human papillomavirus type 1a E7 protein (residues 1-88). The assay can be described thus: HPV1a E7 small-molecule binders, primary screen, biochemical, small-molecule microarray, residues 1-88, 635 nm (AID 1129). The following applies: small-molecule microarray binding, fluorescence 635 nm; higher = more signal.
Assay [3] concerns the target Focal adhesion kinase 1 (Homo sapiens) (UniProt Q05397). Put plainly: PTK2 protein binding on printed compound slides – biochemical, small-molecule microarray, 635/667 nm fluorescence, BSA, DTT, primary screen (AID 1130).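 Also: composite of spot emission at 667 nm and signal to noise over triplicate slides.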 The following applies: 635 nm fluorescence, higher = more signal.
The subject of assay [4] is Fibrinogen (Alexa647-labelled). The assay can be described thus: Alexa647-fibrinogen binding to printed small molecules – biochemical, small-molecule microarray, 635/667 nm fluorescence, artefact control for SMM control-protein annotation, profiling panel (AID 1131).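 Also: z-score merges 667 nm fluorescence with per-spot signal-to-noise over triplicate slides.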 The following applies: fibrinogen-A647 binding fluorescence, higher = more signal.
For assay [5], the target named is Follistatin (Homo sapiens) (UniProt P19883). Put plainly: FST protein binding to printed compounds – biochemical, small-molecule microarray, 635/667 nm fluorescence, primary screen (AID 1132). The following applies: 635 nm fluorescence, higher = more signal.
Follistatin (Homo sapiens), sequence (P19883 whole entry, looked up): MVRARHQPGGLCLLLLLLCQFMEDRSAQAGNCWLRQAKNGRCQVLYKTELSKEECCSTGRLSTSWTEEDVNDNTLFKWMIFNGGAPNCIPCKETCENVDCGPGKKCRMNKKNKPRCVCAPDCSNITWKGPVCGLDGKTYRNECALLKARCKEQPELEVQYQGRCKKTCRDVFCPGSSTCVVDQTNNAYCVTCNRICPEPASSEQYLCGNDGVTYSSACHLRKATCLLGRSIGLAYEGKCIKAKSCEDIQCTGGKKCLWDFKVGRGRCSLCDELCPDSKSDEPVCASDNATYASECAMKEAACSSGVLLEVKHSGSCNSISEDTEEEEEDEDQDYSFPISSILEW
Assay [6] addresses Fibroblast growth factor 2 (Homo sapiens) (UniProt P09038). Put plainly: basic fibroblast growth factor binding to printed compounds – biochemical, small-molecule microarray, 635/667 nm fluorescence, primary screen (AID 1133). The following applies: FGF2, fluorescence 635/667, higher = more signal.
A short description of assay [7]: JC-1 mitochondrial potential readout, lung cancer cells – cell-based, A549, JC-1 fluorescence, basal, 24 h, 100 nL, profiling panel (AID 1138).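 Also: A549 lung adenocarcinoma cells under basal conditions with no added stimulus; test concentration not given here.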 The following applies: higher = more signal.
The test system of another assay is Lefty1. The assay can be described thus: Lefty1 protein binding to printed compounds – biochemical, small-molecule microarray, 635/667 nm fluorescence, primary screen (AID 1139). The following applies: fluorescence 635/667, higher = more signal.
Assay [8] has as its system wheat germ agglutinin (Triticum aestivum), Alexa647-labelled. The assay can be described thus: Alexa647-WGA lectin binding to printed small molecules – biochemical, small-molecule microarray, 635/667 nm fluorescence, artefact control for SMM control-protein annotation, profiling panel (AID 1140).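 Also: score merges 667 nm feature emission with signal to noise over triplicate slides.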 The following applies: WGA-A647 binding, 635 nm fluorescence, higher = more signal.

Assay [9] addresses Luciferin 4-monooxygenase (Photinus pyralis) (UniProt P08659). The assay can be described thus: inhibition of purified Photinus pyralis luciferase – biochemical, luminescence, purified enzyme, 2006 set, primary screen (AID 1141).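 Also: cell-free assay with purified firefly luciferase at 100 ng per well in PBS; test concentration not given here.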 The following applies: purified firefly luciferase, SteadyGlo luminescence, 30 min; higher = more signal, called active from +8 up or from −8 down.
The test system of assay [10] is Wnt5a (protein binding on small-molecule microarray). The assay can be described thus: small molecules binding Wnt5a protein – biophysical, small-molecule microarray, 635/667 nm fluorescence, primary screen (AID 1142).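 Also: fluorescence read at 667 nm with signal to noise per printed feature.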 The following applies: 635 nm fluorescence, higher = more signal.
Assay [11] can be described thus: ATP-based viability of Huh7 replicon cells – cell-based, CellTiter-Glo luminescence, basal, 48 h, cytotoxicity control for HCV replication inhibitor project, primary screen (AID 1143).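 Also: Huh7 hepatoma cells carrying a hepatitis C replication reporter with no stimulus; test concentration not given here.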 The following applies: higher = more signal, called active from +8 up or from −8 down. (A replicon is a self-replicating genome or part of one, used to study replication in cells.)
A short description of assay [12]: Pseudomonas biofilm growth suppression – PAO1 strain, BacTiter-Glo luminescence, LB-PBS, primary screen (AID 1144). The following applies: P. aeruginosa PAO1 biofilm, 12 h, higher = more signal.
Assay [13] is described as follows: basal CRE-LacZ reporter activity in PC12 – cell-based, unstimulated, primary screen (AID 1145). The following applies: no forskolin, luminescence, 4.5 h, higher = more signal, called active from +8 up or from −8 down.
Assay [14] is described as follows: forskolin-driven CRE-LacZ activity in PC12 – cell-based, CRE-LacZ reporter, forskolin-stimulated, primary screen (AID 1146).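 Also: PC12 cells with 6xCRE LacZ reporter stimulated by forskolin 10 µM; beta-galactosidase reporter signal reflecting CREB driven transcription.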 The following applies: luminescence, 4.5 h, higher = more signal, called active from +8 up or from −8 down.
Assay [15] concerns the target Streptavidin (Streptomyces avidinii) (UniProt P22629). Put plainly: compounds binding control protein streptavidin – biophysical, small-molecule microarray, 635/667 nm fluorescence, artefact control for SMM compound annotation, primary screen (AID 1147).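 Also: signal reflects streptavidin binding to arrayed compounds as a control protein.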 The following applies: higher = more signal.
Assay [16] in a line: probe aInhba binding on compound microarray – biochemical, small-molecule microarray, 635/667 nm fluorescence, primary screen (AID 1148).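 Also: score merges 667nm spot fluorescence with signal-to-noise for antibody binding to printed compounds.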 The following applies: higher = more signal.
Assay [17] concerns the target Torsin-1A (Homo sapiens) (UniProt O14656). Put plainly: TOR1A wild-type binding on microarray – cell lysate, small-molecule microarray, lysate, 635/667 nm, primary screen (AID 1149). The following applies: COS7 hTOR1A-WT lysate, 635 nm fluorescence, higher = more signal.
The target is the same in assay [18]. Put plainly: torsin A mutant lysate binding on microarrays – cell lysate, small-molecule microarray, COS7 lysate, 635/667 nm fluorescence, primary screen (AID 1150).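 Also: score pools 667 nm emission and signal to noise measuring lysate protein binding.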 The following applies: COS7 hTOR1A mutant lysate, 635 nm fluorescence, higher = more signal.
Assay [19] concerns Sonic hedgehog protein (Shh). The assay can be described thus: Sonic hedgehog microarray binding compounds – biochemical, small-molecule microarray, 635/667 nm fluorescence, primary screen (AID 1151).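 Also: Shh protein binding to compounds spotted on small-molecule microarray slides; score combines spot fluorescence intensity with signal-to-noise across triplicate slides.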 The following applies: 635 nm fluorescence, higher = more signal.

Streptavidin (Streptomyces avidinii), sequence (P22629 whole entry, looked up): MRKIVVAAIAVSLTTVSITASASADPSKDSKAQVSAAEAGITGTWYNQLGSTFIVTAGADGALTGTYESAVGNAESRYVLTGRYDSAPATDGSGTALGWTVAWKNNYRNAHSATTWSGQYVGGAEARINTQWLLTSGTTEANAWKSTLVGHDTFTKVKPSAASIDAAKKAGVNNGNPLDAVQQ
Torsin-1A (Homo sapiens), sequence (O14656 whole entry, looked up): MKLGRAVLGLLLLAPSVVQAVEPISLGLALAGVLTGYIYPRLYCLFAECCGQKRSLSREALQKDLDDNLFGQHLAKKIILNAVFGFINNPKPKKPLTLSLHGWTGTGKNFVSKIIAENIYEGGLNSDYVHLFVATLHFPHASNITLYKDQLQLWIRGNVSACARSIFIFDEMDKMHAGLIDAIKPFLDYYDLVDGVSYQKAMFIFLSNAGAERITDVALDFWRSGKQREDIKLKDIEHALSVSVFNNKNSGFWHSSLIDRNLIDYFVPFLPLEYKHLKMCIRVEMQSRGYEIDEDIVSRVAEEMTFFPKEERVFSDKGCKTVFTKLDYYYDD
Focal adhesion kinase 1 (Homo sapiens), sequence (Q05397 whole entry, looked up): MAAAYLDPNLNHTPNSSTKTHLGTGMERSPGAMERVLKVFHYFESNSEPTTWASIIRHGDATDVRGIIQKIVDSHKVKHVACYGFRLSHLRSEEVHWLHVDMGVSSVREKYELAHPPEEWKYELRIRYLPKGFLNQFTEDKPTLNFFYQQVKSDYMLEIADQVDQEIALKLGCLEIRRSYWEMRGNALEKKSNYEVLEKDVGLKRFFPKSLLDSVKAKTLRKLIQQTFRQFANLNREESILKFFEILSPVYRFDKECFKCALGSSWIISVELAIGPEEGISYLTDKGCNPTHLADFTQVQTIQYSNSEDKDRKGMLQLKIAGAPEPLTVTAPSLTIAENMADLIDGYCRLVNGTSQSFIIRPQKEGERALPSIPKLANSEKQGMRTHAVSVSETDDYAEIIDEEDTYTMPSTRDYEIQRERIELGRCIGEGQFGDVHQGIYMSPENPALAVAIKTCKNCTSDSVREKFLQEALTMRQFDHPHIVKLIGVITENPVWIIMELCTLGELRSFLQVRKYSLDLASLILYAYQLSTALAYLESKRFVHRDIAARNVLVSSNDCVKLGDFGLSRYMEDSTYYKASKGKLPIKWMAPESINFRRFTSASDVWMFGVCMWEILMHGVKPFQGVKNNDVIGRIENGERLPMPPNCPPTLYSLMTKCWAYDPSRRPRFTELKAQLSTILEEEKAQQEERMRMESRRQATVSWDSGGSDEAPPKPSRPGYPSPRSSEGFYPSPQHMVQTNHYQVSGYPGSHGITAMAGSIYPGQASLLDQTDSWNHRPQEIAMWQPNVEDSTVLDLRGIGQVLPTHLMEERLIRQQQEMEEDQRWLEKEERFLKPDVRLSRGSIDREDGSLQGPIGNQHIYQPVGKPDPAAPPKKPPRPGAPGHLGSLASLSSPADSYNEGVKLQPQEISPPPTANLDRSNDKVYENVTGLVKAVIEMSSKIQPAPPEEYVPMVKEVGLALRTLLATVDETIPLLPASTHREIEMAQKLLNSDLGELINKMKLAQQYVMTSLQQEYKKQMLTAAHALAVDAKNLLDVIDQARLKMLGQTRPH
Fibroblast growth factor 2 (Homo sapiens), sequence (P09038 whole entry, looked up): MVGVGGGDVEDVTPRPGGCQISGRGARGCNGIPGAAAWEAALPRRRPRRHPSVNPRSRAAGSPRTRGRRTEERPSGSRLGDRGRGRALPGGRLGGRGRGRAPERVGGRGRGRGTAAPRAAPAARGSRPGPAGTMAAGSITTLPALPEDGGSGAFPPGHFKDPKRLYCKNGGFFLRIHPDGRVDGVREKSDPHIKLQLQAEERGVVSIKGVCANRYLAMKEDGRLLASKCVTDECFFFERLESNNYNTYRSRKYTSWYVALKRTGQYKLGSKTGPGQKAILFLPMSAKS
Luciferin 4-monooxygenase (Photinus pyralis), sequence (P08659 whole entry, looked up): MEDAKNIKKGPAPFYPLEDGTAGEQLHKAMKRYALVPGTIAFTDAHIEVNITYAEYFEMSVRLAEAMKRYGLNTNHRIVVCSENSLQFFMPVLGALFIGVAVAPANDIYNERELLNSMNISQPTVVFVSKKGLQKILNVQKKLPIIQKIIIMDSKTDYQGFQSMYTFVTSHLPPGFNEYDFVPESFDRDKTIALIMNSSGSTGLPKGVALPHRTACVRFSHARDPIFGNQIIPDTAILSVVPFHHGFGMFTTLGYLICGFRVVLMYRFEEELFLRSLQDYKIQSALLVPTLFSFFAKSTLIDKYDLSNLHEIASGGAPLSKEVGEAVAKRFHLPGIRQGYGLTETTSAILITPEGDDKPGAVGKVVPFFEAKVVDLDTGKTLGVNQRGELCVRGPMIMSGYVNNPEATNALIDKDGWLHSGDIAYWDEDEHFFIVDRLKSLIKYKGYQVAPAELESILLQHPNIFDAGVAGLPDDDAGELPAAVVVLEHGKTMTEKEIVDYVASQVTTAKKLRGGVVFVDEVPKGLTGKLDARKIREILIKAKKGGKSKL

In the case of `COCCOC(=O)N1C(=O)[C@@]2(c3ccccc31)[C@H](C(=O)N1CCCCCCC1)[C@H]1C(=O)O[C@H](c3ccccc3)[C@H](c3ccccc3)N1[C@@H]2c1ccc(O)cc1`, the composite z-score in assay [1] came to 0.578; in assay [2], 1.21; in assay [3], 1.01; in assay [4], 0.842; in assay [5], 1.41; in [6] it was 1.74. Moreover, the composite z-score was 1.69 in the assay with Lefty1; 1.25 in assay [8]; 1.21 in assay [10]; 2.17 in [15]; 2.13 in assay [16]; 2.14 with Torsin-1A (Homo sapiens) [17]. Also, the composite z-score in the assay with Torsin-1A (Homo sapiens) [18] amounted to 2.57; in [19] it was 2.17. Further, the z-score was 0.0314 in [7]; 0.047 (inactive) in [9]; -2.11 (inactive) in assay [11]; -1.14 (inactive) in assay [12]; -1.15 (inactive) in [13]; -1.03 (inactive) in assay [14].
Consider `C=C(CCCC)C(=O)CC[C@H](OC(=O)c1cccnc1)c1ccc(CO)o1`, for which the composite z-score is 3.27 in [1]; 1.2 in [2]; -0.188 in assay [3]; 0.664 in assay [4]; 1.18 in [5]; 1.27 in [6]. Further, the composite z-score in the assay with Lefty1 was found to be 1.65; in [8], 0.791; in assay [10], 0.239; in [15] it was 0.14; in [16], 0.212; in the assay with Torsin-1A (Homo sapiens) [17] it was 0.835. Moreover, the values for the composite z-score (with Torsin-1A (Homo sapiens) [18]; in assay [19]) were 0.576 and 1.6, respectively. Besides, the z-score was -0.555 in [7]; -1.33 (inactive) in [9]; 0.0536 (inactive) in [11]; -0.159 (inactive) in assay [12]; -0.117 (inactive) in [13]; 0.484 (inactive) in [14].
As for `COCCOC(=O)N1C(=O)[C@@]2(c3ccccc31)[C@H](C(N)=O)[C@H]1C(=O)O[C@H](c3ccccc3)[C@H](c3ccccc3)N1[C@@H]2c1ccc(OCCO)cc1`, the composite z-score in assay [1] turned out to be 0.918; in assay [2], 1.24; in assay [3], 0.451; in [4] it was 0.927; in assay [5], 1.11; in assay [6], 0.807. Besides, the composite z-score is 0.619 in the assay on Lefty1; 0.982 in [8]; 0.62 in [10]; 0.554 in [15]; 0.0155 in [16]; 1.13 with Torsin-1A (Homo sapiens) [17]. Besides, the composite z-score in the assay with Torsin-1A (Homo sapiens) [18] is 1.14; in assay [19], 1.9. Further, the z-score was 0.101 in assay [7]; 0.346 (inactive) in [9]; -1.57 (inactive) in assay [11]; -0.762 (inactive) in assay [12]; -1.28 (inactive) in [13]; -1.15 (inactive) in assay [14].
`O=C(NCC(F)(F)F)[C@@H]1c2ccccc2C(=O)N(CC23CC4CC(CC(C4)C2)C3)[C@H]1c1ccc(CO)cc1`: the composite z-score in assay [1] came to 1.08; in assay [2] it was 0.722; in assay [3], 1.46; in assay [4], 0.378; in assay [5], 1.16; in assay [6], 1.15. The composite z-score is 0.827 with Lefty1; 0.393 in [8]; 0.41 in [10]; -0.169 in [15]; 0.038 in [16]; 0.11 in the assay with Torsin-1A (Homo sapiens) [17]. Besides, the composite z-score worked out at 0.438 in the assay with Torsin-1A (Homo sapiens) [18] and 1.62 in [19]. Moreover, the z-score in [7] was 0.588; in assay [9], 0.972 (inactive); in assay [11] it was -3.88 (inactive); in assay [12] it was -2.52 (inactive); in assay [13] it was -0.412 (inactive); in assay [14], -1.46 (inactive).
